This passage reports Potency and outcome results from PubChem BioAssay (Tox21).

SMILES strings stand for the structures. Values without a mark were called inactive. Results filed as inconclusive are left out. Active and inactive are the calls of the source. Unless noted, calls follow the shape of the dose curve; as a rule, active = well fitted curve in the direction sought with a large enough effect in the repeat runs; inconclusive = weak or mixed curves; inactive = no such curve, though single readings can be large; an effect the other way counts as inactive or inconclusive.

Assay [1] can be described thus: qHTS assay for small molecules that induce genotoxicity in human embryonic kidney cells expressing luciferase-tagged ATAD5 - cell viability (AID 651634; calls by dose curve; also: nearly all actives have a fitted effect of over 25% in size). The gist of the method:
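Cells (HEK293T, luciferase-tagged ATAD5) are seeded at 2,000 per well, dosed with compound or DMSO vehicle, and incubated 15.5 hr at 37C and 5% CO2. CellTiter-Fluor is added for 30 min before fluorescence is measured.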

Assay [2] is described as follows: qHTS assay for small molecule disruptors of the mitochondrial membrane potential - cell viability (AID 720634; calls by dose curve;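 also: human HepG2 liver cancer cells; series mostly up to about 83 µM; nearly all actives have a fitted effect of over 20% in size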). The gist of the method: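 Cytotoxicity was measured by ATP quantitation in HepG2 wells that had first been treated with compound for 1 hr and stained with m-MPI dye; CellTiter-Glo incubation was 30 min at room temperature.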
(Quantitative high-throughput screening tests each substance at several concentrations.)

Assay [3] is described as follows: qHTS assay to test for compound auto fluorescence at 590 nm (red) in HepG2 cells (AID 720674). The gist of the method:
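Red autofluorescence (Ex/Em 540/590 nm, Rose Bengal sodium equivalents) was measured in HepG2 cells, 2,000 per well in MEM plus 10% FBS, plated overnight at 37 C. Readings were taken 1 hr after adding 23 nL compound or DMSO, at 37 C and 5% CO2.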

Assay [4] is described as follows: qHTS assay to test for compound auto fluorescence at 460 nm (blue) in HEK293 cells (AID 720678). In short, it runs like this: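 Blue-channel (Ex/Em 405/460 nm) intensity measured in HEK293 cultures after overnight compound exposure at 37C; signal expressed relative to triamterene. Cells plated 2,000 per well in 10% dialyzed FBS medium and allowed 4-5 hr to attach.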

Assay [5] can be described thus: qHTS assay to test for compound auto fluorescence at 535 nm (green) in HEK293 cells (AID 720680).
The nature of assay [6]: qHTS assay to test for compound auto fluorescence at 460 nm (blue) in HEK293 cell free culture (AID 720681). The gist of the method: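 Blue fluorescence (Ex 405/Em 460 nm, triamterene-equivalent) was read immediately after pin transfer of compound or DMSO into medium (DMEM, 10% FBS) without cells.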
Assay [7] is described as follows: qHTS assay to test for compound auto fluorescence at 535 nm (green) in HEK293 cell free culture (AID 720682). In short, it runs like this:
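Measurement is a direct plate read of green fluorescence (485 nm in, 535 nm out) after compound addition to serum-supplemented DMEM lacking cells, with fluorescein used to express intensities.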

The nature of assay [8]: qHTS assay to test for compound auto fluorescence at 590 nm (red) in HEK293 cell free culture (AID 720683). The gist of the method:
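Red-channel autofluorescence of compounds in culture medium (DMEM, 10% FBS), no cells, measured at 540/590 nm. Rose Bengal sodium is the reference fluorophore for equivalence.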

Assay [9] is described as follows: qHTS assay to test for compound auto fluorescence at 590 nm (red) in HepG2 cell free culture (AID 720684). In short, it runs like this:
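Cell-free; medium MEM + 10% FBS; compound or DMSO added by pintool; read Ex 540/Em 590 nm; Rose Bengal sodium as red reference fluorophore.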

A short description of assay [10]: qHTS assay to test for compound auto fluorescence at 460 nm (blue) in HepG2 cell free culture (AID 720685). In short, it runs like this:
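Cell-free plates of MEM plus 10% FBS received 23 nL compound or DMSO vehicle; blue-channel (405/460 nm) intensity scored against triamterene as reference fluorophore.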

Assay [11] can be described thus: qHTS assay to test for compound auto fluorescence at 460 nm (blue) in HepG2 cells (AID 720687). In short, it runs like this: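 Blue-channel autofluorescence (Ex/Em 405/460 nm, triamterene-equivalent) was measured after 1 hr compound exposure at 37 C, 5% CO2. Cells were HepG2, plated overnight at 37 C in MEM plus 10% FBS.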
A short description of assay [12]: qHTS assay to identify small molecule antagonists of the glucocorticoid receptor (GR) signaling pathway - cell viability counter screen (AID 720693). Also: nearly all actives have a fitted effect of over 55% in size. Also: potency is read from the fitted curve at half-maximal effect.
A short description of assay [13]: qHTS assay to identify small molecule antagonists of the thyroid receptor (TR) signaling pathway - cell viability counter screen (AID 743064). Also: nearly all actives have a fitted effect of over 50% in size. Also: potency is read from the fitted curve at half-maximal effect. In short, it runs like this: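 Compounds were tested on GH3.TRE-Luc cells in the presence of T3 at 1 nM final. Following 23.5 h at 37 °C, cell viability was quantified by CellTiter-Fluor.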
The target of the next assay is Aromatase (Homo sapiens) (UniProt P11511). Nature of the assay: qHTS assay to identify aromatase inhibitors (AID 743083). Also: nearly all actives have a fitted effect of over 55% in size. Also: potency is read from the fitted curve at half-maximal effect.
Aromatase (Homo sapiens), sequence (P11511 whole entry, looked up): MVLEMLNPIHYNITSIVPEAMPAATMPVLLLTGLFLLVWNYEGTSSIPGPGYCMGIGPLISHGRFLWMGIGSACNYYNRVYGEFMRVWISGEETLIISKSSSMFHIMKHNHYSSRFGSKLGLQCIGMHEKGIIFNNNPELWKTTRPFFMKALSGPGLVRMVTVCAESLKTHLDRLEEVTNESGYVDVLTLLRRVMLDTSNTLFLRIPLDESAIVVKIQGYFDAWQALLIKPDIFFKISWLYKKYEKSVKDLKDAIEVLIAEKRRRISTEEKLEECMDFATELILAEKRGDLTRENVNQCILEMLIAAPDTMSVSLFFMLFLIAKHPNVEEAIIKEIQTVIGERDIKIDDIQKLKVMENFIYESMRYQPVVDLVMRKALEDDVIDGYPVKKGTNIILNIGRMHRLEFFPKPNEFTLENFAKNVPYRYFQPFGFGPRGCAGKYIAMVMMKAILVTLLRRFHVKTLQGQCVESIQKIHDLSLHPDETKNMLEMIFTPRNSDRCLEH
The nature of assay [14]: qHTS assay to identify aromatase inhibitors - cell viability counter screen (AID 743084).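 Also: cells stimulated with testosterone during compound exposure; nearly all actives have a fitted effect of over 55% in size.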
For assay [15], the target named is Aryl hydrocarbon receptor (Homo sapiens) (UniProt P35869). Put plainly: qHTS assay to identify small molecule that activate the aryl hydrocarbon receptor (AhR) signaling pathway (AID 743085). Also: nearly all actives have a fitted effect of over 15% in size. Also: potency is read from the fitted curve at half-maximal effect. In short, it runs like this: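 24 h compound exposure, 37C, HepG2-derived HG2L7.5c1 cells with DRE-responsive luciferase. Readouts: fluorescence viability, then luminescence at room temperature after 30 min.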
Aryl hydrocarbon receptor (Homo sapiens), sequence (P35869 whole entry, looked up): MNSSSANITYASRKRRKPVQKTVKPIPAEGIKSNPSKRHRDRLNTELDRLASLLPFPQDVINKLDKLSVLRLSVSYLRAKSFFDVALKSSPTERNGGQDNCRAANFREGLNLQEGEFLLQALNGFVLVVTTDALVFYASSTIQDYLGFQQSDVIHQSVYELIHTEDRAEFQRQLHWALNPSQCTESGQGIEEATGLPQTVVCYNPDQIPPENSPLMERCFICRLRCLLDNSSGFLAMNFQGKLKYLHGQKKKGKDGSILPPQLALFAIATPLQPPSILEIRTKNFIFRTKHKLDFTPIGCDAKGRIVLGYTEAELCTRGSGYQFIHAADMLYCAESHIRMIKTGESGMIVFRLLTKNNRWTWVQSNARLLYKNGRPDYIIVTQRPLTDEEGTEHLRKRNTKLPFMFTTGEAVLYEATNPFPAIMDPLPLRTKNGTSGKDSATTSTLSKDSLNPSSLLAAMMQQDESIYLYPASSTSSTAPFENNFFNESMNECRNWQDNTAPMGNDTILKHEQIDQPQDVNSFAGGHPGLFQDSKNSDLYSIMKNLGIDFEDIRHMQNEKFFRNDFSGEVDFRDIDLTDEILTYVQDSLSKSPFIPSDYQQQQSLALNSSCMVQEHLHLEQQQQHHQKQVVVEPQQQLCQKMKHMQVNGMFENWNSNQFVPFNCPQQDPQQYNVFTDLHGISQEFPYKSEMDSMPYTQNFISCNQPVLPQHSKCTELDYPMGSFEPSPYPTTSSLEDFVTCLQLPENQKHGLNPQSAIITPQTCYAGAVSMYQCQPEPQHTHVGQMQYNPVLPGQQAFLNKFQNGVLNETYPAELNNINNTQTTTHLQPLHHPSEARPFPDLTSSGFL

Assay [16] can be described thus: qHTS assay for small molecules that induce genotoxicity in human embryonic kidney cells expressing luciferase-tagged ATAD5 (AID 651632). Also: nearly all actives have a fitted effect of over 15% in size. Also: potency is read from the fitted curve at half-maximal effect. In short, it runs like this: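 Cells were seeded at 2,000 per well, dosed with compound, and incubated 16 hr at 37C in 5% CO2. Luciferase activity was then quantified after a 30 min room-temperature incubation with Amplite.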
Assay [17] addresses Acetylcholinesterase (Homo sapiens) (UniProt P22303). Nature of the assay: Acetylcholinesterase (AChE) small molecule antagonists: colormetric cell-based qHTS assay (AID 1347395; calls by dose curve; also: nearly all actives have a fitted effect of over 30% in size). The gist of the method:
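In this cell-based qHTS, attached SH-SY5Y cells were treated with test chemicals for 30 min, after which acetylthiocholine hydrolysis was followed by DTNB colour development over 90 min at 37 C.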

Assay [18] shares this target. Nature of the assay: Acetylcholinesterase (AChE) small molecule antagonists: enzyme-based qHTS assay (AID 1347397; calls by dose curve; also: nearly all actives have a fitted effect of over 55% in size). The conditions noted are these: Potency: AChE enzyme activity inhibition; outcome: AChE enzyme activity inhibition. The gist of the method:
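Colorimetric DTNB readout of acetylthiocholine hydrolysis, 10 min at room temperature, after 30 min room-temperature exposure of 50 mU/mL recombinant human enzyme to compound; DMSO vehicle control.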

Assay [19] shares this target. Nature of the assay: Acetylcholinesterase (AChE) small molecule antagonists: fluorescence cell-based qHTS assay (AID 1347398; calls by dose curve; also: nearly all actives have a fitted effect of over 50% in size). The conditions noted are these: Potency: AChE activity; outcome: AChE activity. The gist of the method: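 Cellular AChE activity read as thiocholine from acetylthiocholine hydrolysis, detected by Thiolite Green fluorescence at 490/520 nm after 40 min at room temperature. Compounds were pre-incubated 30 min at 37 C on adherent SH-SY5Y cells.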

Acetylcholinesterase (Homo sapiens), sequence (P22303 whole entry, looked up): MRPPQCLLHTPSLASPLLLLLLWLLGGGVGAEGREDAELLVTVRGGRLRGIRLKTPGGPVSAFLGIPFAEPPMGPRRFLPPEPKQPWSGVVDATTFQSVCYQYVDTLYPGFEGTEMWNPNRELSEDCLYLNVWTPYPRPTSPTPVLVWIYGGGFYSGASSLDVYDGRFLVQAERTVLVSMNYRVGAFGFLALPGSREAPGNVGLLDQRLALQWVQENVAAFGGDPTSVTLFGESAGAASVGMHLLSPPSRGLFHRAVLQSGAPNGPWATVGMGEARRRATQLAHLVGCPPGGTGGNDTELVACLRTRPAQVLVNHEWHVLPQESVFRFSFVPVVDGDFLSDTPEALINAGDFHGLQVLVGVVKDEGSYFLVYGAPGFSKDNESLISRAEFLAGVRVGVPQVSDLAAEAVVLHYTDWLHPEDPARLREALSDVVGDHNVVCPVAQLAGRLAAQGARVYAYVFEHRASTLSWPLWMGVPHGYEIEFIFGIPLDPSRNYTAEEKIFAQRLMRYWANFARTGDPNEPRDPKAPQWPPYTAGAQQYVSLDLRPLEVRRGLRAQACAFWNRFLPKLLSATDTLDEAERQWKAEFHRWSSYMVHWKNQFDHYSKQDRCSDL

Consider `Cc1cccc(C(C)c2cnc[nH]2)c1C` (stereo unspecified), for which the Potency entry in [1], in [2], in [4], in [5], in assay [6] and in [7] was “inactive” throughout. The Potency entry in assay [10], in assay [11], in assay [12], in [13] and in [14] was “inactive” each time. Further, the outcome in assay [3], in assay [8] and in assay [9] was inactive. In addition, the Potency with Aromatase (Homo sapiens) was 29.8 µM (active); in assay [15], 11.9 µM (active).
Regarding `CCCCC[C@@H](O)C1C(=O)OC(C)[C@H](O)/C=C/C=C/C=C/C=C/C=C(\C)C(O)C(O)C(O)C[C@H](O)C[C@H](O)C[C@H](O)C[C@H](O)C[C@@H]1O` (stereo partly specified), the Potency result in assay [16], in assay [1], in assay [2], in assay [5], in [6] and in assay [7] was “inactive” in each case. In addition, the Potency result (in [10]; in [11]; in assay [12]; in assay [13]; with Aromatase (Homo sapiens); in [14]) was “inactive” each time. Further, the Potency result in assay [15] was “inactive”. Also, the outcome in assay [3], in [8] and in assay [9] was inactive.
As to `Cc1nnc2n1-c1ccc(Cl)cc1C(c1ccccc1)=NC2`, in assay [16], the Potency is 13.3 µM (active). Further, the Potency result in assay [1], in assay [2], in assay [4], in assay [5], in [6] and in assay [7] was “inactive” in each case. The Potency result (in [10]; in [11]; in [12]; in the assay with Aromatase (Homo sapiens); in [14]; in [15]) was “inactive” each time. For the same compound, the compound was called inactive in [3], in [8] and in assay [9].
As for `F/C(COc1ccc2c(c1)[nH]c1ccccc12)=C1/CN2CCC1CC2`, the Potency result in assay [16], in assay [1], in [2], in assay [4], in [5] and in assay [6] was “inactive” throughout. Further, the Potency entry in [7], in assay [10], in assay [11] and in assay [12] was “inactive” each time. For the same compound, the compound was called inactive in assay [3], in [8] and in [9]. The Potency in assay [13] is 7.5 µM (active); in [15], 10.6 µM (active).
For `C[C@]12CCC(=O)C=C1C=C[C@@H]1[C@@H]2CC[C@@]2(C)[C@H]1CC[C@@]2(O)CCC(=O)O`, the Potency result in [16], in assay [1], in [2], in assay [4], in [6] and in assay [7] was “inactive” throughout. In addition, the Potency result (in [10]; in assay [11]; in assay [12]; in [13]; in the assay with Aromatase (Homo sapiens); in assay [14]) was “inactive” each time. Also, the Potency entry in [15] was “inactive”. In addition, the outcome in assay [3], in assay [8] and in assay [9] was inactive.
`CN1CCN(C2=Nc3cc(Cl)ccc3Nc3ccccc32)CC1`: the Potency result in [17] and in [18] was “inactive” in each case.
As to `NCCS(=O)(=O)O`, the Potency result in assay [17], in [18] and in assay [19] was “inactive” in each case.
Consider `CCCC(C)C1(CC)C(=O)NC(=O)NC1=O` (stereo unspecified), for which the Potency entry in assay [16], in assay [1], in assay [2], in assay [4], in [5] and in [6] was “inactive” throughout. Also, the Potency entry (in assay [7]; in assay [10]; in assay [11]; in assay [12]; in assay [13]; in the assay with Aromatase (Homo sapiens)) was “inactive” throughout. Moreover, the Potency entry in assay [14] and in assay [15] was “inactive” throughout. For the same compound, the call in [3], in assay [8] and in assay [9] was inactive.
`CCCCCc1cc(O)c2c(c1)OC(C)(C)[C@@H]1CCC(C)=C[C@@H]21`: the Potency result in assay [16], in assay [1], in [4], in assay [5], in assay [6] and in [7] was “inactive” in each case. Also, the Potency entry in assay [10], in assay [11] and in [14] was “inactive” each time. Moreover, the call in [3], in assay [8] and in [9] was inactive. In addition, the Potency in [12] was 23.9 µM (active); in assay [13] it was 13.3 µM (active); in assay [15] it was 9.44 µM (active).
